From PubChem BioAssay (EPA / NIEHS)
Where “and” joins values, the source holds several entries; their conditions need not be identical. Identical values can stand only once. Calls of active or inactive are those of the source. The calls were made as follows: active = hit-call score of the fitted dose curve at least 0.9, where 1 is the maximum; inactive = score below 0.9.

Test system: TTR (gene 7276)
Experiment: CCTE_GLTED_hTTR_0.125uM: CCTE's human Transthyretin (hTTR) Inhibition Assay, with 0.125uM TTR, Great Lakes Toxicology and Ecology Division (GLTED) Lab (AID 2284431)
Description: CCTE_GLTED_hTTR is a cell-free, single-readout assay designed to test the chemicals' ability to displace T4 from the human transthyretin (TTR) protein. TTR (at 0.125uM or 0.5uM) is incubated in presence of test chemical for 2 hours during which disrupting chemicals displace ANSA from the TTR protein. Results read fluorescence at 380 excitation and 475 emission.CCTE_GLTED_hTTR_0.125uM is the assay component measured from the CCTE_GLTED_hTTR assay. It is designed to make measurements of fluorescent polarization, using a form of binding reporter, as detected with Fluorescence signals by Fluorescence technology.Data from the assay component CCTE_GLTED_hTTR_0.125uM was analyzed at the assay endpoint CCTE_GLTED_hTTR_0.125uM in the positive analysis fitting direction relative to DMSO as the negative control and baseline of activity. Using a type of binding reporter, loss-of-signal activity can be used to understand a chemical's ability to displace T4 from transthyretin. To generalize the intended target to other relatable targets, this assay endpoint is annotated to the 'transporter' intended target family, where the subfamily is 'hormone carrier protein'.
Human transthyretin (TTR) assay, developed at Great Lakes Toxicology and Ecology Division (GLTED) within the EPA's Center for Computational Toxicology and Exposure (CCTE), is designed to test the chemicals' ability to displace T4 from the TTR protein. TTR (0.125uM) is incubated in presence of test chemical for 2 hours during which disrupting chemicals displace ANSA from the TTR protein. Results read fluorescence at 380 excitation and 475 emission.

SMILES	AC50
O=C(O)c1[nH]n(-c2ccc(S(=O)(=O)O)cc2)c(=O)c1N=Nc1ccc(S(=O)(=O)O)cc1	17.8 µM (active)
O=C(NS(=O)(=O)/C=C/c1cccs1)c1ccc(F)cc1Br	7.75 µM (active)
CC(=O)CC(c1ccccc1)c1c(O)c2ccccc2oc1=O (configuration not stated)	7.34 µM (active) and 4.39 µM (active)
O=C1OC(c2ccc(O)cc2)(c2ccc(O)cc2)c2ccccc21	0.056 µM (active)
Cc1cc(Cc2ccc(N)c(C)c2)ccc1N	9.71 µM (active)
O=Cc1ccccc1C=O	0.121 µM (active)
O=C1c2c(O)cccc2Cc2cccc(O)c21	22 µM (active)
CCC(C)N(C)C(=O)c1cc2ccccc2c(-c2ccccc2Cl)n1 (configuration not stated)	27.1 µM (active)
S=c1[nH]c2ccccc2s1	4.06 µM (active)
CCCCc1nc2cccnc2n1Cc1ccc(-c2ccccc2-c2nnn[nH]2)cc1	7.22 µM (active)
Cc1c(C)c2c(c(C)c1O)CCC(C)(COc1ccc(CC3SC(=O)NC3=O)cc1)O2 (configuration not stated)	2.31 µM (active)
CCCCCCCCCCCCCCOS(=O)(=O)O	1.9 µM (active)
